Pf growth 96h – P. falciparum growth inhibition at 96 hours; AID 504834; Potency, µM (doses to about 28.7 µM), inactives show at the top dose activity change, negative = inhibition, usual class: inhibitors; 320,000 tested, 6.9% active; P. falciparum luciferase reporter growth, 96 h; note: potency is the fitted concentration of half-maximal effect; % is set by controls: 0 for no effect and ±100 for the full control effect
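Erythrocytes infected with luciferase-expressing P. falciparum were dispensed at 2% hematocrit and 0.05% parasitemia (final), then incubated with compounds 96 hours at 37 C in 5% CO2. Luminescence after detection reagent addition reported growth.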
Pf growth 48h – P. falciparum growth inhibition at 48 hours (one generation); AID 504832; Potency, µM (doses to about 28.7 µM), for the others: at the highest dose activity change, negative = inhibition, hits mostly inhibitors; 310,000 tested, 5.9% active; P. falciparum luciferase growth in erythrocytes, 48 h; note: potency is the fitted concentration of half-maximal effect; % is set by controls: 0 for no effect and ±100 for the full control effect
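A one-generation exposure of luciferase-tagged malaria parasites in RPMI 1640/Albumax erythrocyte culture, 37 C and 5% CO2. Inhibition is inferred from decreased luminescence after adding detection reagent.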
Sm TGR block – inhibitors of Schistosoma mansoni thioredoxin glutathione reductase; Q962Y6; purified TGR, DTNB reduction, TNB absorbance 405 nm; Potency, µM (doses to about 114 µM), without a hit: at the highest dose activity change, negative = inhibition, actives largely listed as inhibitors; 360,000 tested, 3% active; AID 485364; note: potency is the fitted concentration of half-maximal effect; % is set by controls: 0 for no effect and ±100 for the full control effect; nearly all actives have a fitted effect of over 60% in size
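First, TGR (20 nM dispensed) and NADPH were mixed with compound. Second, a 15 min room-temperature incubation followed. Third, further NADPH and then DTNB were added to start the reaction. Finally, TNB absorbance was monitored kinetically.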
HCMV antiviral – human cytomegalovirus inhibition | 410,000 tested, 4.5% active | AID 1259415 | HFF cells, HCMV-luciferase reporter, 72 h; hits give low values | activity change, negative = inhibition, % at 57.5 µM; in the data active = activity change below about -60%; inconclusive = no clear call, values can overlap the other calls; inactive = above about -39%; note: % is set by controls: 0 for no effect and ±100 for the full control effect
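Cell-based, HFFs, 1000 cells/well, 16 h 37C; cpds in DMSO + HCMV-luc, MOI 1 PFU/cell; 72 h 37C; OneGlo luminescence after 5 min RT; norm. to buffer vs Salinomycin 10uM.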
SARS PLpro yeast – blocks SARS-CoV papain-like protease in a yeast assay | 330,000 tested, 0.19% active | S. cerevisiae expressing SARS-CoV PLpro, growth rescue | AID 485353 | Potency, µM (titrated, usually from 32.9 µM), for inactives: at the highest dose activity, positive = growth rescue, actives largely listed as activators; calls by dose curve; note: potency is the fitted concentration of half-maximal effect; 0% is about no effect; nearly all actives have a fitted effect of over 55% in size
HCV inh – blocks hepatitis C virus | Huh7.5.1 HCVcc-Cre infection, luciferase reporter, 44 h | Potency, µM (doses to about 41.8 µM), for the others: at the highest dose activity change, negative = inhibition, actives largely listed as inhibitors | 340,000 tested, 3.4% active | AID 651820; note: potency is the fitted concentration of half-maximal effect; % is set by controls: 0 for no effect and ±100 for the full control effect
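Infectious HCV cell culture screen: compound-treated cells (1,000/well, pre-plated 4 h) are infected with HCVcc-Cre at roughly 0.5 moi and grown 44 h. Infection is quantified by luciferase signal after 15 min substrate incubation at room temperature.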
Numbers without * were called inactive; ? = inconclusive; . = not tested or not shown. An excerpt weighted towards active compounds, which were near 15% of everything screened. Unless noted, calls come from the whole dose curve; as a rule, active = well fitted curve in the direction sought with a large enough effect; inconclusive = small, poorly fitted or top-dose-only effect, or another doubt; inactive = no such curve, though single readings can be large; an effect the other way counts as inactive or inconclusive.

SMILES	Pf growth 96h	Pf growth 48h	Sm TGR block	HCMV antiviral	SARS PLpro yeast	HCV inh
CN(C)CCn1c(=O)n(C2CCCCC2)c(=O)c2c3c(sc21)CCCCC3	.	.	.	-21	.	?
CCOc1cc(CNCc2cccnc2)ccc1OCC(=O)NC(C)(C)C	28%	-13%	-18%	2	1%	13%
COc1cccc2c1OC[C@@H](CO)[C@H]2N(C)C(=O)Nc1ccc(Cl)cc1Cl	27%	-1%	-28%	-62*	-6%	?
CCn1c(=O)n(CC)c2cc(N3CCCC3)c(NC(=O)c3ccc(OC)c(Br)c3)cc21	-22%	13µM*	?	-21	0%	?
CC(OC(=O)c1cccc(-n2cnnn2)c1)c1nc2ccccc2c(=O)[nH]1 (centres undefined)	?	?	-22%	-65*	-9%	-8%
CC(C(=O)O)n1cc(Cl)cn1 (centres undefined)	41%	6%	4%	?	-4%	4.5µM*
CCOC(=O)c1[nH]c2ccc(Br)cc2c1NC(=O)CCN1CCN(C(=O)OCC)CC1	9%	10µM*	9%	52	-3%	-24%
COc1ccccc1NS(=O)(=O)c1ccc(C(=O)NCC(c2cccs2)N2CCOCC2)cc1 (centres undefined)	.	.	.	17	3%	-12%
CCOC(=O)c1sc2ncn(/N=C/c3ccccn3)c(=O)c2c1C	6.6µM*	10%	7%	.	20%	.
Cc1c(Cl)cccc1Nc1nc(N)nc(CSc2ncccn2)n1	?	.	-5%	-94*	0%	-12%
Nn1c(SCC(=O)Nc2ccc(Oc3ccccc3)cc2)nnc1C1CC1	?	8.3µM*	-11%	-21	-1%	7%
O=C(O)Cn1c(-c2ccccc2)nc2ccccc21	-100%	31%	-15%	25	-7%	3%
Cc1cc(Cl)ccc1OCC(=O)NCC(c1cccs1)N1CCOCC1 (centres undefined)	?	13µM*	0%	-72*	-8%	10µM*
CC1CCCCN1S(=O)(=O)c1ccc(C(=O)Nc2nnc(C3CC3)o2)cc1 (centres undefined)	12µM*	?	0%	-22	-2%	?
CN(Cc1ccccc1)C(=O)Nc1ccc2c(c1)N(C)C(=O)c1ccccc1S2	.	.	7%	-33	.	.
Cc1cccc(N2C(=O)CSC23C(=O)N(Cc2cccc(C(F)(F)F)c2)c2ccccc23)c1 (centres undefined)	.	.	8%	-70*	.	.
O=C(Nc1ccc(Cl)c(C(F)(F)F)c1)c1ccc2c(c1)CCN2S(=O)(=O)c1ccccc1	.	.	1%	-74*	.	.
COc1cccc(Cn2c(C3CC3)nc3ccc(NC(=O)c4ccco4)cc3c2=O)c1	.	3.7µM*	1%	?	-7%	?
CC(=O)Nc1ccc(NC(=S)NC(=O)/C=C/c2ccc(Cl)cc2)cc1	5%	2%	0%	-13	1%	6%
CC1=C(C(=O)N(C(C)C)C(C)C)CC(CC(=O)NCCc2ccccn2)C(=O)N1Cc1ccc(F)cc1 (centres undefined)	.	.	.	-11	.	.
O=c1oc2c(CN3CCOCC3)c(O)c(Cl)cc2c2c1CCCC2	13%	-11%	45µM*	-25	-19%	26%
COc1ccc(OC[C@@H](O)CNC(=O)c2cccc3c2C(=O)c2ccc(-c4ccc(F)cc4OCc4ccccc4)cc2S3(=O)=O)cc1	.	.	.	.	1%	?
CSc1ccccc1C(=O)C1CCCN(C(=O)CCN2CCCO2)C1 (centres undefined)	5.2µM*	37%	2%	-8	-1%	2%
NC(=O)CC(NC(=O)c1ccc(Br)cc1)c1ccc(NC2CCCCCCC2)c([N+](=O)[O-])c1 (centres undefined)	-19%	-16%	1%	132	0%	6%

Screens as filed in PubChem.
